This is an account of results in PubChem BioAssay (NCATS).

Experiment [1] deals with Zika virus NS2B-NS3 protease. The experiment is described as follows: Primary screen GU AMC qHTS for Zika virus inhibitors (AID 1347154). Also: nearly all actives have a fitted effect of over 70% in size. The note with it: Zika NS2B-NS3 unlinked protease, AMC fluorogenic substrate; series mostly up to 54.1 µM. The method, boiled down: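 Unlinked Zika NS2B hydrophilic domain–NS3 protease complex at 25 nM in 10 mM Tris-HCl pH 8.0, 0.01% Tween 20, with an AMC peptide substrate. Fluorescence change (340/450 nm) over 15 min at room temperature, normalized to controls, fitted to 4-parameter Hill.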

Experiment [2] relates to Zika virus NS2B-NS3 protease (unlinked complex). The experiment is described as follows: Primary screen GU Rhodamine qHTS for Zika virus inhibitors: Unlinked NS2B-NS3 protease assay (AID 1347159). Also: nearly all actives have a fitted effect of over 60% in size. Also: potency is read from the fitted curve at half-maximal effect. The conditions noted are these: Recombinant ZIKV NS2B-NS3 protease, Rhodamine110 substrate fluorescence; series mostly up to 107 µM. In short, it runs like this: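 Percent inhibition came from the 15-min rise in Rhodamine110 fluorescence (1.5 microM substrate, ~15% conversion), normalized to no-inhibitor and no-enzyme wells and Hill-fitted. Unlinked protease, 25 nM, pH 8.0 Tris buffer; compounds up to 114 microM, 15-min preincubation.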
On the technique in general: In qHTS, concentration-response curves come from the screen itself.

For experiment [3], the system named is Zika virus NS2B-NS3 protease (linked construct). The experiment is described as follows: Primary screen NINDS Rhodamine qHTS for Zika virus inhibitors (AID 1347160). Also: nearly all actives have a fitted effect of over 55% in size. Also: potency is read from the fitted curve at half-maximal effect. The conditions noted are these: purified NS2B-NS3 protease, Rhodamine110 substrate fluorescence; series mostly up to 57.1 µM. In short, it runs like this: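 Rhodamine110-peptide cleavage (1.5 µM substrate) by 25 nM linked NS2B-NS3 enzyme at pH 8.0 (Tris, Tween 20), after 15 min RT preincubation with compounds; 15-min fluorescence change normalized to controls and Hill-fitted.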

Experiment [4] concerns the target Lysine-specific demethylase 5B (Homo sapiens) (UniProt Q9UGL1). The experiment is described as follows: Optimization screen for KDM5B Histone Demethylases FDH coupled qHTS against the LOPAC library (AID 1347166). The note with it: KDM5B demethylation, FDH-coupled NADH fluorescence (FDH is formaldehyde dehydrogenase); series mostly up to 57.5 µM. The method, boiled down: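 KDM5BDeltaAP (200nM final) in 50mM HEPES pH 7.5, 0.01% Tween-20 was preincubated with compound for 10 min at room temperature. A substrate mix of 12.5uM H3K4Me3, 25uM a-ketoglutarate, ascorbate, Fe2+, NAD+ and formaldehyde dehydrogenase was then added. NADH fluorescence (340/450 nm) was read initially and after 30 min.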

Experiment [5] is described as follows: ZIKV-mCherry secondary qHTS for Zika virus inhibitors (AID 1347158). Also: top concentration of the series differs between compounds. The conditions noted are these: Vero cells, ZIKV-mCherry infection imaging, 48-72 h; series mostly up to 49.2 µM. In short, it runs like this:
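This orthogonal imaging screen measured ZIKV-mCherry infection of Vero cells exposed to compound, MOI 1, 48-72 h. Percent infection came from segmented nuclei scored mCherry-positive above 3 SD of negative controls.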

A short description of experiment [6]: Confirmatory screen NINDS Rhodamine qHTS for Zika virus inhibitors (AID 1347161). Also: potency is read from the fitted curve at half-maximal effect; nearly all actives have a fitted effect of over 60% in size. The note with it: purified enzyme assay, Rhodamine110 substrate fluorescence, 15 min; series mostly up to 228 µM. In short, it runs like this: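 Single-chain NS2B-NS3 protease, 25 nM, pH 8.0; compounds preincubated 15 min. Activity: Rhodamine110 release from 1.5 microM substrate over 15 min, room temperature, data fitted to 4-parameter Hill.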

Experiment [7] relates to Zika virus NS2B-NS3 protease (linked). Nature of the experiment: 384 well plate NINDS AMC confirmatory qHTS for Zika virus inhibitors (AID 1347163). Also: potency is read from the fitted curve at half-maximal effect; nearly all actives have a fitted effect of over 50% in size. The note with it: Recombinant NS2B-NS3 protease, Ac-VKTGKR-AMC fluorescence. In short, it runs like this:
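Enzyme (5, 30 or 60 nM final) first met test compounds for ~15 min. The AMC-tagged peptide Ac-VKTGKR-AMC followed at 30 microM. Fluorescence was then recorded at 25 min and scaled against no-enzyme and no-inhibitor wells.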

Experiment [8] concerns Zika virus NS2B-NS3 protease (linked construct). The experiment is described as follows: 384 well plate NINDS Rhodamine confirmatory qHTS for Zika virus inhibitors (AID 1347164).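 Also: fluorescence from protease cleavage of Ac-LKRR-rhodamine 110 substrate; potency is read from the fitted curve at half-maximal effect; nearly all actives have a fitted effect of over 65% in size.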 The note with it: rhodamine-110 peptide substrate fluorescence. In short, it runs like this:
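Fluorescence at 485/538 nm was measured 25 minutes after adding 10 microM Ac-LKRR-Rd substrate, in the dark at room temperature. The protease (5, 30 or 60 nM final) had been preincubated ~15 minutes with compound; aprotinin as control.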

Molecules are shown by their SMILES. Where “and” joins values, the source holds several entries; their conditions need not be identical. Equal entries are not always repeated. Inconclusive results are not listed. A call without a number means that no potency is given here. Calls of active or inactive are those of the source. Calls follow the shape of the dose curve; as a rule, active = well fitted curve in the direction sought with a large enough effect; inconclusive = small, poorly fitted or top-dose-only effect, or another doubt; inactive = no such curve, though single readings can be large; an effect the other way counts as inactive or inconclusive.

Chain of Lysine-specific demethylase 5B (Homo sapiens) (Q9UGL1 whole entry, looked up): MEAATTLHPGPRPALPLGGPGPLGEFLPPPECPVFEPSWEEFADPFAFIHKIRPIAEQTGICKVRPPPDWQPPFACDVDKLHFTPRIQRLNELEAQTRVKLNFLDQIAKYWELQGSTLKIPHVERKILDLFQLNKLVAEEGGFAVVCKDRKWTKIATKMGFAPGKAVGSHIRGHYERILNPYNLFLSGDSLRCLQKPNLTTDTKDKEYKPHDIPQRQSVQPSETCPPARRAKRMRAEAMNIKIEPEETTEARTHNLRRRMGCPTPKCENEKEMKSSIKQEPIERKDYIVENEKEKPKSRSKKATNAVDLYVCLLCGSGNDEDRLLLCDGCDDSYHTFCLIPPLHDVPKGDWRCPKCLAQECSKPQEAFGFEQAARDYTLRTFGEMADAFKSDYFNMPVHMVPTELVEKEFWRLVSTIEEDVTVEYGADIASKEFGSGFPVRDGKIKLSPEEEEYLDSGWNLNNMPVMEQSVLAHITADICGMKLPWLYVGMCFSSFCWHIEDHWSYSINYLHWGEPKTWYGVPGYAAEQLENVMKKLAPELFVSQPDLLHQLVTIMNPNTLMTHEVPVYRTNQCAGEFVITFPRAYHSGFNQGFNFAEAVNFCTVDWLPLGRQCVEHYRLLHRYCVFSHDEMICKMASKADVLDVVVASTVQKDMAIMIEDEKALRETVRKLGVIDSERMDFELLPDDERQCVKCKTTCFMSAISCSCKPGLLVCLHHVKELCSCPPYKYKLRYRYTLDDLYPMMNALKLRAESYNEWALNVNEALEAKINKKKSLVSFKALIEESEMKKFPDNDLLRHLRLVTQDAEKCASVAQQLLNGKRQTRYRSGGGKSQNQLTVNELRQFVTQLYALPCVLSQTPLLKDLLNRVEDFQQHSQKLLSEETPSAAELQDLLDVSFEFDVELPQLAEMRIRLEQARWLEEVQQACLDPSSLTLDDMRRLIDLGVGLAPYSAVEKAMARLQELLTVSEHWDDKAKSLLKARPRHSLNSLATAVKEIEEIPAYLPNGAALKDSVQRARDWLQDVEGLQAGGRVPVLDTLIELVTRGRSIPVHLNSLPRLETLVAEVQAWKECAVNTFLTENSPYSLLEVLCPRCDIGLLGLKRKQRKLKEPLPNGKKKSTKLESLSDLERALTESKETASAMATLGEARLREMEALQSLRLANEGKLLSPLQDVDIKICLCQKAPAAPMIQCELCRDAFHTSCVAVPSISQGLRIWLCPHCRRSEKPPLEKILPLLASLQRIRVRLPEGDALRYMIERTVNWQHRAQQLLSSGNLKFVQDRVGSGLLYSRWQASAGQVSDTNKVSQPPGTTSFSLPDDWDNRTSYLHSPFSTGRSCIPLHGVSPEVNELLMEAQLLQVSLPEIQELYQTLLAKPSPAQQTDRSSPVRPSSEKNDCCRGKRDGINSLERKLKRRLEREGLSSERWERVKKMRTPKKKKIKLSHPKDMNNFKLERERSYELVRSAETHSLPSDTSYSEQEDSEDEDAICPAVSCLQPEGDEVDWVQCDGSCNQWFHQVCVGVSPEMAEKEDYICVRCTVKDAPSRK

Turning to `O=C1C=CC[C@@H]2[C@H]3CCCN4CCC[C@@H](CN12)[C@@H]34`, the Potency result in experiment [1] and in experiment [2] was “inactive” each time.
Regarding `O=C(NCC1CCOCC1)c1cnc(Nc2ccc(Cl)cc2Cl)nc1C(F)(F)F`, the Potency result in experiment [1] and in experiment [3] was “inactive” each time.
Take `CC1=C(C(=O)O)N2C(=O)[C@@H](N)[C@H]2SC1`: the Potency entry in experiment [1] was “inactive”.
On to `Cc1c(C(=O)c2cccc3ccccc23)c2cccc3c2n1[C@H](CN1CCOCC1)CO3`, for which the Potency result in experiment [1] is “inactive”. Further, the compound was called inactive in experiment [4].
Take `CN(C)[C@@H]1C(=O)C(C(N)=O)=C(O)[C@@]2(O)C(=O)C3=C(O)c4c(O)cccc4[C@@](C)(O)[C@H]3[C@H](O)[C@@H]12`: the compound was classed as inactive in experiment [5]. Besides, the Potency is 19.7 µM (active) and 7.82 µM (active) in experiment [6]; 158 µM (active) and 8.91 µM (active) in experiment [7]; 50.1 µM (active) and 2.51 µM (active) in experiment [8].
For the compound `CC(O)CN1CCN(CC(=O)[O-])CCN(CC(=O)[O-])CCN(CC(=O)[O-])CC1.[Gd+3]` (stereo not given), the Potency result in experiment [1] is “inactive”.
`O=C(N[C@@H](COc1ccc2[nH]c(=O)[nH]c2c1)c1ccccc1)c1cccn(Cc2ccc(F)c(F)c2)c1=O`: the Potency result in experiment [1], in experiment [2] and in experiment [3] was “inactive” throughout.
`COC(C)(C)CCCC(C)C/C=C/C(C)=C/C(=O)OC(C)C` (stereo not given): the Potency entry in experiment [1] was “inactive”.
Consider `CCNC(=O)C[C@@H]1N=C(c2ccc(Cl)cc2)c2cc(OC)ccc2-n2c(C)nnc21`, for which the Potency entry in experiment [1] and in experiment [2] was “inactive” throughout.
With `C[C@]12CC[C@H](O)CC1=CC[C@H]1[C@H]3CCC(=O)[C@@]3(C)CC[C@@H]12`, in experiment [1], the Potency entry was “inactive”.
Same read-out and setting: as for `O=[N+]([O-])/N=C1\NCCN1Cc1ccc(Cl)nc1`, the entry is “inactive”.
In the case of `CC(C)N(CCNC(=O)CN1CCCC1=O)C(C)C`, the Potency entry in experiment [1], in experiment [2] and in experiment [3] was “inactive” throughout.
Turning to `O=C(Oc1ccc([N+](=O)[O-])cc1)N1CCN(Cc2cccc(Oc3ccccc3)c2)CC1`, the Potency result in experiment [1], in experiment [2] and in experiment [3] was “inactive” throughout.
As to `CCN(CC)C(=O)c1ccc(C2=CC3(CCNCC3)Oc3cccc(O)c32)cc1`, the Potency result in experiment [1], in experiment [2] and in experiment [3] was “inactive” throughout.
In the case of `CC(C)(O)C(=O)Nc1ccc([N+](=O)[O-])c(C(F)(F)F)c1`, the Potency result in experiment [1] is “inactive”.
On to `O=C(O)CNC(=O)c1c(O)c2ccccc2n(Cc2ccccc2)c1=O`, for which the Potency entry in experiment [1] was “inactive”. The Potency is 12.6 µM (active) in experiment [2] and 11.2 µM (active) in experiment [3].
Take `COc1ccc(N(C(=O)Oc2c(C)cccc2C)c2ccnc(Nc3ccc(N4CCN(C)CC4)cc3)n2)c(OC)c1`: the Potency entry in experiment [1] and in experiment [3] was “inactive” in each case.
`CCc1c(C(=O)C(N)=O)c2c(OCC(=O)O)cccc2n1Cc1ccccc1`: the Potency result in experiment [1], in experiment [2] and in experiment [3] was “inactive” each time.
Regarding `CN1CCN(c2ccc([N+](=O)[O-])c3no[n+]([O-])c23)CC1`, the Potency result in experiment [1], in experiment [2] and in experiment [3] was “inactive” each time.
Regarding `CCNC(=O)CC1N=C(c2ccc(Cl)cc2)c2cc(OC)ccc2-n2c(C)nnc21` (stereo not given), the Potency entry in experiment [1], in experiment [2] and in experiment [3] was “inactive” throughout.
In the case of `O=C(Oc1ccc([N+](=O)[O-])cc1)N1CCC(C(O)(c2ccc3c(c2)OCO3)c2ccc3c(c2)OCO3)CC1`, the Potency entry in experiment [1] and in experiment [3] was “inactive” each time.
On to `COC1=C[C@@H]2[C@@H]3Cc4ccc(OC)c(O)c4[C@]2(CCN3C)CC1=O`, for which the Potency result in experiment [1] and in experiment [3] was “inactive” each time.
As for `Oc1ccc2c3c1O[C@H]1c4[nH]c5c(c4C[C@@]4(O)[C@@H](C2)N(CC2CC2)CC[C@]314)C[C@@]1(O)[C@H]2Cc3ccc(O)c4c3[C@@]1(CCN2CC1CC1)[C@H]5O4`, the Potency entry in experiment [1] is “inactive”. Also, the compound was classed as inactive in experiment [4].
